The campaign covered roughly 5,500 compounds. About 2,000 (36%) were called active. About 18% were inconclusive and are not listed. Cut-off read from the data, not from the text of the source: active = normalized growth mostly below about 0.91 (no sharp cut-off); inconclusive = no clear call, values can overlap the other calls; inactive = mostly above about 0.92. The list shows a part of the results.
Assay: chemical genetic growth profiling, strain panel (AID 1159580);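 note: tested at 20 µM; growth read once vehicle control cultures reached saturation at 30 °C; 1 = growth at the plate median or of vehicle wells; lower values mean less growth of the strain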
Settings: S. cerevisiae deletion strains, growth OD

Measured: normalized growth

C=C1C2CC[C@H]3[C@]4(C)C[C@H](OC5OC(CO)C(OS(=O)(=O)O)C(OS(=O)(=O)O)C5OC(=O)CC(C)C)C[C@@H](C(=O)O)[C@H]4CC[C@]3(C2)[C@H]1O (some centres undefined)
inactive: locus YAL013W, strain DEP1, hits give low values 1.01 | locus YAL021C, strain ccr4, hits give low values 0.974 | locus YAL026C, strain drs2, hits give low values 1.01 | locus YAL030W, strain snc1, hits give low values 1.01 | locus YBL061C, strain skt5, hits give low values 1.01 | locus YBR009C, strain hhf1, hits give low values 1.02 | locus YBR021W, strain FUR4, hits give low values 1.02 | locus YBR023C, strain chs3, hits give low values 1.01 | locus YBR171W, strain sec66, hits give low values 1.01 | locus YBR229C, strain ROT2, hits give low values 1.01 | locus YBR231C, strain swc5, hits give low values 1.02 | locus YBR279W, strain paf1, hits give low values 1.01 | locus YCL011C, strain gbp2, hits give low values 1.01 | locus YCL016C, strain dcc1, hits give low values 1 | locus YCL029C, strain bik1, hits give low values 0.983 | locus YCL061C, strain MRC1, hits give low values 1.01 | locus YCL069W, strain vba3, hits give low values 1.02 | locus YCR088W, strain abp1, hits give low values 1.01 | locus YDL005C, strain med2, hits give low values 1 | locus YDL035C, strain GPR1, hits give low values 1.01 | locus YDL040C, strain nat1, hits give low values 1 | locus YDL074C, strain BRE1, hits give low values 1.04 | locus YDL101C, strain DUN1, hits give low values 1.02 | locus YDL134C, strain PPH21, hits give low values 1.01 | locus YDL185W, strain tfp1, hits give low values 0.986 | locus YDL192W, strain arf1, hits give low values 0.986 | locus YDR001C, strain nth1, hits give low values 1.01 | locus YDR069C, strain doa4, hits give low values 1.02 | locus YDR101C, strain arx1, hits give low values 0.979 | locus YDR137W, strain rgp1, hits give low values 1.01 | locus YDR150W, strain NUM1, hits give low values 1.01 | locus YDR159W, strain sac3, hits give low values 1.01 | locus YDR162C, strain NBP2, hits give low values 1.04 | locus YDR195W, strain ref2 0.999 | locus YDR297W, strain sur2, hits give low values 1.01 | locus YDR318W, strain mcm21, hits give low values 0.978 | locus YDR334W, strain swr1, hits give low values 1.01 | locus YDR335W, strain msn5, hits give low values 1.01 | locus YDR388W, hits give low values 0.988 | locus YDR392W, strain spt3, hits give low values 0.942 | locus YDR502C, strain sam2, hits give low values 0.994 | locus YEL003W, strain gim4, hits give low values 1.01 | locus YEL037C, strain rad23, hits give low values 1.01 | locus YEL061C, strain CIN8 (second series), hits give low values 1 | locus YEL061C, strain CIN8, hits give low values 1 | locus YER015W, strain faa2, hits give low values 1.01 | locus YER016W, strain bim1, hits give low values 1.01 | locus YER110C, hits give low values 0.975 | locus YER111C, strain swi4, hits give low values 1.01 | locus YER155C, strain BEM2 (second series), hits give low values 1.02 | locus YER155C, strain BEM2, hits give low values 1.02 | locus YER167W, strain BCK2, hits give low values 1 | locus YFR010W, strain ubp6, hits give low values 1.01 | locus YGL078C, strain dbp3, hits give low values 0.978 | locus YGL086W, strain mad1, hits give low values 0.972 | locus YGL167C, strain pmr1, hits give low values 1.01 | locus YGL173C, strain kem1, hits give low values 1.01 | locus YGL227W, strain vid30, hits give low values 1.01 | locus YGL240W, strain doc1, hits give low values 1.03 | locus YGL248W, strain PDE1, hits give low values 1.01 | locus YGL253W, strain hxk2, hits give low values 1.01 | locus YGR078C, strain PAC10, hits give low values 1.03 | locus YGR135W, strain pre9, hits give low values 0.987 | locus YGR229C, strain SMI1, hits give low values 1.02 | locus YGR252W, strain gcn5, hits give low values 1.02 | locus YHR013C, strain ard1, hits give low values 0.999 | locus YHR027C, strain rpn1, hits give low values 1.01 | locus YHR030C, strain SLT2, hits give low values 1 | locus YHR079C, strain IRE1 (second series), hits give low values 0.987 | locus YHR094C, strain hxt1, hits give low values 0.988 | locus YHR129C, strain ARP1, hits give low values 1.01 | locus YHR142W, strain chs7, hits give low values 0.985 | locus YHR200W, strain rpn10, hits give low values 0.996 | locus YIL066C, strain RNR3, hits give low values 1.02 | locus YIL073C, strain SPO22, hits give low values 0.966 | locus YIL125W, strain kgd1, hits give low values 0.97 | locus YIR030C, strain dcg1, hits give low values 0.99 | locus YJL092W, strain hpr5, hits give low values 1.01 | locus YJL095W, strain BCK1 (second series), hits give low values 1.01 | locus YJL095W, strain BCK1, hits give low values 1.02 | locus YJL115W, strain asf1, hits give low values 1.01 | locus YJL129C, strain trk1, hits give low values 1.01 | locus YJL134W, strain LCB3, hits give low values 1.01 | locus YJL154C, strain vps35, hits give low values 1.01 | locus YJL164C, strain tpk1, hits give low values 1 | locus YJL166W, strain qcr8, hits give low values 1 | locus YJL168C, strain set2, hits give low values 0.985 | locus YJL187C, strain SWE1 (second series), hits give low values 1.02 | locus YJL187C, strain SWE1, hits give low values 1.02

From PubChem BioAssay AID1159580 (chemical genetic matrix, 2015)
